Laboratory results taken from PubChem BioAssay (EPA / NIEHS).
Calls of active or inactive are those of the source. The calls were made as follows: active = hit-call score of the fitted dose curve at least 0.9, where 1 is the maximum; inactive = score below 0.9.

assay: ATG_ERE_CIS: Attagene CIS-FACTORIAL HepG2 Assay for Estrogen Response Element (ERE) (AID 2282940); settings: HepG2 ERE cis-reporter, Attagene RNA transcript; actives raise or lower the signal
Procedure: ATG_CIS is a cell-based, multiplexed-readout assay that uses HepG2, a human liver cell line, with measurements taken at 24 hours after chemical dosing in a 24-well plate.ATG_ERE_CIS is one of 52 assay component(s) measured or calculated from the ATG_CIS assay. It is designed to make measurements of mRNA induction, a form of inducible reporter, as detected with fluorescence intensity signals by Reverse transcription polymerase chain reaction (RT-PCR) and Capillary electrophoresis technology.Data from the assay component ATG_ERE_CIS was analyzed into 1 assay endpoint. This assay endpoint, ATG_ERE_CIS, was analyzed with bidirectional fitting relative to DMSO as the negative control and baseline of activity. Using a type of inducible reporter, measures of mRNA for gain or loss-of-signal activity can be used to understand the reporter gene at the transcription factor-level as they relate to the gene ESR1. Furthermore, this assay endpoint can be referred to as a primary readout, because this assay has produced multiple assay endpoints where this one serves a reporter gene function. To generalize the intended target to other relatable targets, this assay endpoint is annotated to the nuclear receptor intended target family, where the subfamily is steroidal.
Human liver HepG2 cells are transiently transfected with multiple reporter transcription units (MRTUs) in 6-well plates using FuGene 6 reagent (Roche; 3 ml FuGene/1 mg DNA). The MRTU constructs are regulated by a cis-regulating element (promoter). […] A major difference between the CIS and TRANS system is that in CIS activities of endogenous TFs are measured, whereas the TRANS assay evaluates changes in activities of exogenous, chimeric NR-Gal4 proteins. […] At the end of 24 hour incubation, total RNA was isolated using TriZol reagent (Invitrogen). The isolated RNA is then reverse-transcribed using oligo(dT) primer and Mo-MLV reverse transcriptase (Invitrogen) with DNAse I (Ambion) treatment for 30 min. The one-tenth of the produced cDNA was amplified by PCR using Taq DNA polymerase (Invitrogen) and two reporter sequence-specific primers. The PCR products were fluorescently labeled by primer extension with 6-arboxyfluorescein (6-FAM) 5'-labeled reporter sequence-specific primer (2 min at 95 C, 20 s at 68 C and 10 min at 72 C) and these products were digested with 5U of HpaI (New England Biolabs) for 2h at 37 C. The fragments were purified using Qiaquick PCR columns (Qiagen), analyzed on an ABI 3130xL genetic analyzer (Applied Biosystems) with peak positions identified by using a set of X-rhodamine (ROX)-labeled MapMarker1000 molecular weight standards (BioVentures). The raw capillary electrophoresis data was processed using Attagraph software (Attagene).

Structure (SMILES)	outcome	AC50
CCCCOCCOC(C)=O	inactive	–
CCOC(=O)/C=C(C)/C=C/C[C@@H](C)CCCC(C)C	inactive	–
COC(=O)c1sccc1S(=O)(=O)NC(=O)Nc1nc(C)nc(OC)n1	–	47.4 µM (active)
CCCCP(CCCC)CCCC	–	72.5 µM (active)
O=[N+]([O-])c1ccc(O)c([N+](=O)[O-])c1	inactive	–
Cn1sc(Cl)cc1=O	inactive	–
COP(=O)(OC)O/C(=C\Cl)c1cc(Cl)c(Cl)cc1Cl	–	4.11 µM (active)
N#CCc1ccc(Cl)cc1	inactive	–
ClCc1ccccn1	inactive	–
Cl/C=C/Cl	inactive	–
COP(=S)(OC)Oc1ccc(Sc2ccc(OP(=S)(OC)OC)cc2)cc1	inactive	–
OCC(O)CCl (stereo not given)	inactive	–
COc1ccc(C=O)cc1OC	–	15.2 µM (active)
CCOP(=O)(CN(CCO)CCO)OCC	inactive	–
Fc1ccc(C2(Cn3cncn3)OC2c2ccccc2Cl)cc1 (stereo not given)	inactive	–
NC(=S)Nc1ccccc1	–	39.2 µM (active)
O=P(O)(O)CN(CP(=O)(O)O)CP(=O)(O)O	inactive	–
C=CC(=O)N(C)C	inactive	–
NC(=O)O	inactive	–
CCSC(C)CC1CC(=O)C(C(CC)=NOC/C=C/Cl)=C(O)C1 (stereo not given)	inactive	–

Structure (SMILES)	outcome	AC50
[O-][Cl+2]([O-])O	inactive	–
CC(C)C1CCC(Cc2ccc(Cl)cc2)C1(O)Cn1cncn1 (stereo not given)	inactive	–
Cc1cc(=O)[nH]o1	inactive	–
CC(=[OH+])/C=C(/C)[O-].CC(=[OH+])/C=C(/C)[O-].CC(=[OH+])/C=C(/C)[O-].[Al]	inactive	–
CC(=O)C(Cl)C(=O)N(C)C (stereo not given)	inactive	–
C[C@@H](Oc1ccc(Cl)cc1Cl)C(=O)O	inactive	–
CC(C)(c1ccccc1)c1ccc(O)c(C(C)(C)c2ccccc2)c1	–	5.86 µM (active)
CCCCC(CC)CO[N+](=O)[O-] (stereo not given)	inactive	–
O=C1CCCN1	inactive	–
Nc1cccc2ccccc12	inactive	–
Nc1ncc([N+](=O)[O-])s1	inactive	–
Oc1c(I)cc(I)cc1I	inactive	–
CCC(=O)C(CC(C)N(C)C)(c1ccccc1)c1ccccc1 (stereo not given)	inactive	–
O=CC=O	inactive	–
CCOP(=S)(OCC)Oc1ccc(S(C)=O)cc1 (stereo not given)	inactive	–
Clc1nc(Cl)nc(Cl)n1	inactive	–
Cc1cc(Cl)ccc1O[C@H](C)C(=O)O	inactive	–
Cc1ccc(N)cc1Cl	inactive	–
Cl/C=C\C[N+]12CN3CN(CN(C3)C1)C2	inactive	–
CC(C)CCCCCCOC(=O)c1ccccc1C(=O)OCCCCCCC(C)C	inactive	–
